Measurements as given in PubChem BioAssay.
Activity calls are given as the source filed them.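 The calls were made as follows: active = compounds whose cell count with miR-34 switched on is under 0.7 times the count with it off; inactive = the rest.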

Test: viability loss with induced miR-34 in A549 – imaging, A549 dox-inducible miR-34, nuclei and caspase counts, primary screen (AID 1347080); also: test concentration not given here
Conditions: A549 miR-34 inducible, Hoechst nuclei count, 48 h; hits give low values; cell number ratio, induced over uninduced

| SMILES | fold change |
| --- | --- |
| COC(=O)CCC[C@H](O)[C@H](O)CO | 1.05 (inactive) |
| O=C(Cc1ccccc1Nc1c(Cl)cccc1Cl)Oc1ccc(-c2cc(=S)ss2)cc1 | 0.933 (inactive) |
| CCCCCCCC/C=C\CCCCCCCCCCCC(N)=O | 1.07 (inactive) |
| O=S(=O)(NO)c1ccccc1 | 1.01 (inactive) |
| CCCc1oc(CCC(=O)O)c(C(=O)O)c1C | 0.885 (inactive) |
| CCCCC[C@](C)(O)/C=C/[C@@H]1[C@@H](C/C=C\CCCC(=O)O)[C@@H](O)C[C@H]1O | 0.971 (inactive) |
| CCCC[C@H](C)C[C@H](O)/C=C/[C@@H]1[C@@H](CCCCCCC(=O)O)[C@@H](O)C[C@H]1O | 0.931 (inactive) |
| CCCCC/C=C\C/C=C\C/C=C\C/C=C\CCCC(=O)OCC(O)CO (stereo not given) | 0.924 (inactive) |
| CCCCCCCCCC(=O)N[C@@H](Cc1c[nH]c2ccccc12)C(=O)N[C@@H](CC(N)=O)C(=O)N[C@@H](CC(=O)O)C(=O)N[C@@H]1C(=O)NCC(=O)N[C@@H](CCCN)C(=O)N[C@@H](CC(=O)O)C(=O)N[C@H](C)C(=O)N[C@@H](CC(=O)O)C(=O)NCC(=O)N[C@H](CO)C(=O)NC([C@@H](C)CC(=O)O)C(=O)N[C@@H](CC(=O)c2ccccc2N)C(=O)OC1C (stereo not given in full) | 0.953 (inactive) |
| CCCCCCOC(=O)[C@@]1(O)CC2OC1(C)n1c3ccccc3c3c4c(c5c6ccccc6n2c5c31)C(=O)NC4 (stereo not given in full) | 0.758 (inactive) |
| CCCC[C@H](CCC(=O)O)NC(=O)CCCCCCc1ccccc1 | 0.993 (inactive) |
| C/C(O)=C1\C(=O)[C@@H]2[C@H]3c4c[nH]c5cccc(c45)C[C@H]3C(C)(C)N2C1=O | 1.02 (inactive) |
| O=C(O)CCC/C=C/C[C@@H]1[C@@H](CC[C@@H](O)CCc2ccccc2)[C@H](O)C[C@@H]1O | 0.961 (inactive) |
| CC(C)=CCC/C(C)=C/CC/C(C)=C/CC[C@]1(C)CCc2cc(O)c(C)c(C)c2O1 | 0.98 (inactive) |
| N#Cc1cc2c(OCC(O)CN3CCN(C(c4ccccc4)c4ccccc4)CC3)cccc2[nH]1 (stereo not given) | 0.956 (inactive) |
| CCCCC[C@H](O)/C=C/[C@H]1[C@H](O)CC(=O)[C@@H]1C/C=C\CCCC(=O)NCCO | 1.16 (inactive) |
| CCNC1=N[C@@H]2[C@@H](O)[C@H](O)[C@@H](CO)O[C@@H]2S1 | 0.906 (inactive) |
| CCCCC[C@H](O)/C=C/[C@H]1[C@H](O)CC(=O)[C@H]1C/C=C\CCCC(=O)O | 0.969 (inactive) |
| CO[C@H]1CC(O[C@@H]2/C(C)=C/C[C@@H]3C[C@@H](C[C@]4(C=C[C@H](C)[C@@H](C5CCCCC5)O4)O3)OC(=O)[C@@H]3C=C(C)[C@@H](O)[C@H]4OC/C(=C\C=C\[C@@H]2C)[C@]43O)O[C@@H](C)C1O[C@H]1C[C@H](OC)[C@@H](O)[C@H](C)O1 (stereo not given in full) | 0.703 (inactive) |
| O=C(O)CCC/C=C\C[C@H]1C(=O)C=C[C@@H]1/C=C/[C@@H](O)COc1ccccc1 | 0.91 (inactive) |

| SMILES | fold change |
| --- | --- |
| CCCCC[C@H](O)/C=C/[C@H]1C(=O)C[C@H](O)[C@@H]1CCCCCCC(=O)O | 0.92 (inactive) |
| CCCCCCCCCC(=O)CC(=O)N[C@H]1CCOC1=O | 0.908 (inactive) |
| CN(C)CCCCCCOc1ccc(-n2ccnc2)cc1 | 1.01 (inactive) |
| CCCCC/C=C\C/C=C\CCCCCCCC(=O)OC[C@H](O)CO | 0.698 (active) |
| CCCCCC/C=C\CCCC(=O)CC(=O)N[C@H]1CCOC1=O | 1.06 (inactive) |
| CCCCC[C@H](O)CC[C@@H]1[C@@H](C/C=C\CCCC(=O)O)[C@@H](O)C[C@H]1O | 0.936 (inactive) |
| C[C@H](N)C(=O)CCCCCC(=O)O | 1.03 (inactive) |
| CC(C)=CCC/C(C)=C/CC/C(C)=C/CSc1ccccc1C(N)=O | 0.994 (inactive) |
| Cc1nc(-c2ccc(C(F)(F)F)cc2)sc1C(=O)NCc1ccc(OC(C)(C)C(=O)O)cc1 | 0.946 (inactive) |
| CCCCC[C@H](O)/C=C/[C@H]1C=CC(=O)[C@H]1CCCCCCC(=O)O | 0.88 (inactive) |
| CCCCCCCCCCCCCCCC(=O)NC(CO)CO | 0.966 (inactive) |
| CCCCCCCCCCCCCCCCOC[C@H](COP(=O)([O-])OCC[N+](C)(C)C)OC(=O)CCCCCCCC(=O)O | 0.862 (inactive) |
| CCCCC[C@H](O)/C=C/[C@H]1C2COC(C2)[C@@H]1C/C=C/CCCC(=O)O (stereo not given in full) | 0.903 (inactive) |
| CCCCCCCCCCCCCCCC(=O)OCC | 0.854 (inactive) |
| O=C(O)CCCCCC[C@@H]1C(=O)NC(=O)N1CCC(O)C1CCCCC1 (stereo not given in full) | 1.01 (inactive) |
| O=C1C(c2ccccc2)N(c2ccc(Br)cc2)C(=O)N1c1ccc(Br)cc1 (stereo not given) | 0.936 (inactive) |
| CCCCC[C@H](O)/C=C/[C@H]1CC[C@@H](O)[C@@H]1CCCCCCC(=O)O | 0.884 (inactive) |
| CCCCC[C@H](O)/C=C/[C@@H]1[C@@H](CCCCC(CC(=O)O)OC)[C@@H](O)C[C@H]1O (stereo not given in full) | 0.924 (inactive) |
| CCCCCCCCCCCCCCP(=O)(O)O | 0.898 (inactive) |
| CCCCCCCCCCCSCC(=O)O | 1.05 (inactive) |
